The test system of one experiment is FXR:RXRa (NR concentration 270 nM, RXRa partner concentration 90 nM). Description: PBM binding z-score (relative to random genomic background probes); higher = stronger binding; sequences stand for … in GC…GCGATTGACAGCGTAGAATGAAGG
The essentials:
(§1)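 Probes were double-stranded and carried 34-nt variable regions with direct-repeat seeds, single-nucleotide variants, half-site ablations and random human genomic background sequences, printed on custom Agilent 4×180K protein-binding microarrays. Arrays were incubated 1 h with ligand-free nuclear receptor dimers in PBS pH 7.4, 2% milk, 0.02% Triton X-100, 1 mM DTT, 0.2 mg/mL BSA and 0.4 mg/ml salmon testes DNA. Antibodies against each partner (one per run) detected binding, and scanned fluorescence was regression-normalized. Binding z-scores use the random background probes as reference.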
The sequence AGTCAAAGTTCATCCAGGTAACGTAAGATATGCT showed a PBM binding z-score of 6.4.

In the case of CTCGAAAGGTCGGTTGAGGTGAGTAGACGGATAA, the PBM binding z-score amounted to 2.24.

CCTTACGGGTCACGAGGTTATAGGACGACGAGCG displayed a PBM binding z-score of 6.8.

The sequence ATCGAAAGGTCGACGAGGTGACTATACACCGTTT returned a PBM binding z-score of 4.76.

AGAATGAGGTTACGAAAGATCAGGGAAACGCTTG came in with a PBM binding z-score of 2.59.

TCTGCTAGGTTAACGATGGTCAGCTAATCTGCTA: the PBM binding z-score is -1.53.

ATCGAAAGGTCGACGAGGTGAGTATTCACCGTTT yielded a PBM binding z-score of 4.22.

Consider ATATGTAGGTAAGCTGGGGTCATTCAGACTAGGC, for which the PBM binding z-score was 4.33.

CATACAGGGTCAGCTAGCCCAGAGTAGGGACGGC gave a PBM binding z-score of 4.68.

In turn, ATCGAAAGATCGAGGTGAGTATAGAGAAAGGGAA had a PBM binding z-score of 0.0424.

As to TCTATTAGTTAAAGGGCAACCGACGAGTCCGTTT, the PBM binding z-score was 0.559.

For CCTATTATTTGACCATAAGGGCAACCGAAGCTCG, the PBM binding z-score came out at 1.29.

For the sequence AATACACGGTCATCGTAGGCCAGAGTACGCACAG, the PBM binding z-score is 1.37.

Sequence CGTCCAAGGGCAAAGGTCAGTGAAGAGATGACGG returned a PBM binding z-score of 4.46.

For the sequence CCTTACGGGTCACAAGGTTATAGCACGACGAGCG, the PBM binding z-score stood at 5.77.

As for GCGACTGGGGCATCAGCAGGTTCCCATAACTTAA, the PBM binding z-score was -0.761.

As for AGAACGAGGGCACGCTGAGTTTATAGCAGAGTAG, the PBM binding z-score worked out at 0.87.

The sequence GATACAGGGTCAAGGCCAGATTACGCGTATTGAT had a PBM binding z-score of 7.02.

For ATACCAAGGTGAACGTGAGGTCGTTGATACTAAC, the PBM binding z-score was determined as 3.12.

With CCTGCTAGGTCTTGGTCAGCTAATCTACAGTATG, the PBM binding z-score was -0.4.

In turn, GCTTGTAGATCAAGGTTACGAAAGACTAAGCTAA gave a PBM binding z-score of 0.195.

Take CCTGCTAGGTCATGGTCAGCTACTCTACAGTATG: the PBM binding z-score amounted to 3.3.

Sequence TCGAGTAGGTTACCAATGGGGCAGTCAGCTTTCT showed a PBM binding z-score of 0.254.

In the case of GGAACGAGGGAAAAGTTGATAGCATCTGTCGACG, the PBM binding z-score was -0.286.

ATATGTAGGTTATCGGGTCATTCCGTTTGCGCAT: the PBM binding z-score turned out to be 3.08.

For AGAATGAGGTTCCCAAAGATCAGGGAAACGCTTG, the PBM binding z-score is -0.395.

For the sequence CCTACTGGGCCAAGGTCATTGATCAGTCAAAGCA, the PBM binding z-score was 2.95.

Sequence ATCTCTAGGTAAAAAGTTCAGTGAAAGAGAGGAC registered a PBM binding z-score of 1.28.

Sequence CCTTACGGGTCACTCCAGATTATAGCATCGGAGT returned a PBM binding z-score of 4.83.

AGTCAAAGTTCATCTAGGCAACGTAAGATATGCT came in with a PBM binding z-score of 6.17.

Turning to TAGCCTAGGTCAGTCAGGGGCCAGTATAGAAAGC, the PBM binding z-score came to 1.42.

Sequence CCGACTGGGGCAGAAAGGTTACCACACCATCCGG displayed a PBM binding z-score of 0.286.

ATATGTAGGTTACATCTGGGTCATTCAGGCTATG returned a PBM binding z-score of 1.65.

In turn, TCAGACAGATGAAGGTAACTCAGGTACGCAGTCG returned a PBM binding z-score of 0.719.

Take CTCGAAAGGTCGGTTAAGGTGAGTATACGGATAA: the PBM binding z-score worked out at 3.06.

Regarding TCGAGTAGGTTAGGGGCATTCTGAATGGCGTCGA, the PBM binding z-score was 0.16.

Sequence GATACAGGGTCAAGGCCGGAGTACGCGTATTGAT yielded a PBM binding z-score of 6.13.

In the case of GCTGCTAGGTCAACTGATGGTCAGTTAAAGCTCG, the PBM binding z-score was 3.99.

For the sequence ACTAGCAGGCCAAGTTTGGGCCACTCAAACAAAG, the PBM binding z-score is -0.478.

For another experiment, the system named is LXRa:RXRa (NR concentration 270 nM, RXRa partner concentration 90 nM). The experiment is described as above. The essentials: as §1
As for AGTCAAAGTTCATCCAGGTAACGTAAGATATGCT, the PBM binding z-score was found to be 6.22.

CTCGAAAGGTCGGTTGAGGTGAGTAGACGGATAA displayed a PBM binding z-score of 1.85.

The sequence CCTTACGGGTCACGAGGTTATAGGACGACGAGCG returned a PBM binding z-score of 4.66.

On to ATCGAAAGGTCGACGAGGTGACTATACACCGTTT, for which the PBM binding z-score worked out at 3.44.

As to AGAATGAGGTTACGAAAGATCAGGGAAACGCTTG, the PBM binding z-score was determined as 4.99.

In turn, TCTGCTAGGTTAACGATGGTCAGCTAATCTGCTA yielded a PBM binding z-score of 0.817.

Sequence ATCGAAAGGTCGACGAGGTGAGTATTCACCGTTT had a PBM binding z-score of 3.41.

With ATATGTAGGTAAGCTGGGGTCATTCAGACTAGGC, the PBM binding z-score is 4.31.

CATACAGGGTCAGCTAGCCCAGAGTAGGGACGGC came in with a PBM binding z-score of 3.03.

In turn, ATCGAAAGATCGAGGTGAGTATAGAGAAAGGGAA came in with a PBM binding z-score of 0.111.

TCTATTAGTTAAAGGGCAACCGACGAGTCCGTTT returned a PBM binding z-score of 1.45.

In turn, CCTATTATTTGACCATAAGGGCAACCGAAGCTCG had a PBM binding z-score of 0.777.

The sequence AATACACGGTCATCGTAGGCCAGAGTACGCACAG displayed a PBM binding z-score of 3.15.

Sequence CGTCCAAGGGCAAAGGTCAGTGAAGAGATGACGG returned a PBM binding z-score of 4.17.

For CCTTACGGGTCACAAGGTTATAGCACGACGAGCG, the PBM binding z-score worked out at 4.34.

As for GCGACTGGGGCATCAGCAGGTTCCCATAACTTAA, the PBM binding z-score was -0.491.

Turning to AGAACGAGGGCACGCTGAGTTTATAGCAGAGTAG, the PBM binding z-score amounted to 1.08.

GATACAGGGTCAAGGCCAGATTACGCGTATTGAT showed a PBM binding z-score of 4.53.

Regarding ATACCAAGGTGAACGTGAGGTCGTTGATACTAAC, the PBM binding z-score was determined as 3.08.

For CCTGCTAGGTCTTGGTCAGCTAATCTACAGTATG, the PBM binding z-score was -0.437.

Take GCTTGTAGATCAAGGTTACGAAAGACTAAGCTAA: the PBM binding z-score is 1.01.

Turning to CCTGCTAGGTCATGGTCAGCTACTCTACAGTATG, the PBM binding z-score is 2.34.

TCGAGTAGGTTACCAATGGGGCAGTCAGCTTTCT displayed a PBM binding z-score of 0.465.

GGAACGAGGGAAAAGTTGATAGCATCTGTCGACG: the PBM binding z-score was -0.349.

In turn, ATATGTAGGTTATCGGGTCATTCCGTTTGCGCAT gave a PBM binding z-score of 3.17.

Turning to AGAATGAGGTTCCCAAAGATCAGGGAAACGCTTG, the PBM binding z-score is -0.315.

CCTACTGGGCCAAGGTCATTGATCAGTCAAAGCA had a PBM binding z-score of 3.12.

Sequence ATCTCTAGGTAAAAAGTTCAGTGAAAGAGAGGAC gave a PBM binding z-score of 1.39.

For the sequence CCTTACGGGTCACTCCAGATTATAGCATCGGAGT, the PBM binding z-score was 4.8.

Sequence AGTCAAAGTTCATCTAGGCAACGTAAGATATGCT returned a PBM binding z-score of 6.15.

Regarding TAGCCTAGGTCAGTCAGGGGCCAGTATAGAAAGC, the PBM binding z-score was determined as 0.48.

CCGACTGGGGCAGAAAGGTTACCACACCATCCGG displayed a PBM binding z-score of 0.428.

Consider ATATGTAGGTTACATCTGGGTCATTCAGGCTATG, for which the PBM binding z-score came out at 3.57.

For TCAGACAGATGAAGGTAACTCAGGTACGCAGTCG, the PBM binding z-score was found to be 0.98.

The sequence CTCGAAAGGTCGGTTAAGGTGAGTATACGGATAA displayed a PBM binding z-score of 2.1.

Take TCGAGTAGGTTAGGGGCATTCTGAATGGCGTCGA: the PBM binding z-score is 0.0463.

Sequence GATACAGGGTCAAGGCCGGAGTACGCGTATTGAT displayed a PBM binding z-score of 4.13.

On to GCTGCTAGGTCAACTGATGGTCAGTTAAAGCTCG, for which the PBM binding z-score turned out to be 3.11.

As to ACTAGCAGGCCAAGTTTGGGCCACTCAAACAAAG, the PBM binding z-score was -0.716.
